{"source": "PubChem BioAssay (Tox21)", "note": "Where “and” joins values, the source holds several entries; their conditions need not be identical. Identical values can stand only once. Results filed as inconclusive are left out. A call without a number means that no potency is given here. Calls of active or inactive are those of the source. The call rests on the fitted dose curve; in most records, active means well fitted cell-killing curve with a large enough effect in the repeat runs; inconclusive means weak or mixed curves, or effect the other way; inactive means no such curve, though single readings can be large or run the other way. Potency means the concentration at half of the fitted maximal effect.", "data": [{"assay": "qHTS assay for identifying genotoxic compounds that show differential cytotoxicity against isogenic chicken DT40 cell lines with known DNA damage response pathways - wild type cell line (AID 743012); further: nearly all actives have a fitted effect of over 60% in size", "details": "DT40 wild type chicken cells viability, CellTiter-Glo, 40 h; series mostly up to 68.4 µM", "method_in_brief": "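Viability by ATP luminescence (CellTiter-Glo, 30 min RT) after 40 h compound treatment at 37 C/5% CO2, using 300 parental DNA repair-proficient DT40 cells per well.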", "values": [{"smiles": "CCCCCCCCCCCCCCCC(=O)OC/C=C(C)/C=C/C=C(C)/C=C/C1=C(C)CCCC1(C)C", "Potency": "inactive"}, {"smiles": "CC(C(=O)O)c1ccc(-c2ccccc2)c(F)c1", "note": "(stereo unspecified)", "Potency": "inactive"}, {"smiles": "CC(O)C1CCCCC1", "note": "(stereo unspecified)", "Potency": "inactive"}, {"smiles": "C=C(C)C(=O)OC(C)C", "Potency": "inactive"}, {"smiles": "CCOC(=O)CC(C)C", "Potency": "inactive"}, {"smiles": "CC(Cc1cccc(C(F)(F)F)c1)NCCOC(=O)c1ccccc1", "note": "(stereo unspecified)", "Potency": "18.8 µM (active)"}, {"smiles": "COc1ccccc1OC(=O)Oc1ccccc1OC", "Potency": "inactive"}, {"smiles": "O=C(O)COC(=O)Cc1ccccc1Nc1c(Cl)cccc1Cl", "Potency": "inactive"}, {"smiles": "Cc1ncsc1CCO", "Potency": "inactive"}, {"smiles": "CC1(C)[C@H]2CC[C@]1(C)[C@H](O)C2", "Potency": "inactive"}, {"smiles": "NCCCOCCOCCOCCCN", "Potency": "5.45 µM (active)"}, {"smiles": "FC(F)(F)C(F)(F)C(F)(F)C(F)(F)C(F)(F)C(F)(F)CCI", "Potency": "inactive"}, {"smiles": "Cc1ccc(C)o1", "Potency": "inactive"}, {"smiles": "CCCCCC/C=C/C=O", "Potency": "inactive"}, {"smiles": "O=C(c1ccccc1)c1ccc2n1CCC2C(=O)O", "note": "(stereo unspecified)", "Potency": "inactive"}, {"smiles": "Nc1nc(N)c2nc(CNc3ccc(C(=O)N[C@@H](CCC(=O)O)C(=O)O)cc3)cnc2n1", "Potency": "11.9 µM (active)"}, {"smiles": "O=C(O)C(c1ccc(Cl)cc1)c1ccc(Cl)cc1", "Potency": "inactive"}, {"smiles": "NC(=S)N/N=C/c1cccnc1", "Potency": "inactive"}, {"smiles": "CC(C)CC=O", "Potency": "inactive"}, {"smiles": "CC(=O)SCc1ccco1", "Potency": "inactive"}, {"smiles": "CC(=O)OCCc1ccccc1", "Potency": "inactive"}, {"smiles": "COc1cc(C(C)(C)C)c(O)c(C(C)(C)C)c1", "Potency": "38.6 µM (active)"}, {"smiles": "CC(=O)O[C@H]1C[C@@H]2CC[C@@H]3[C@H](CC[C@@]4(C)[C@H]3C[C@H]([N+]3(C)CCCCC3)[C@@H]4OC(C)=O)[C@@]2(C)C[C@@H]1N1CCCCC1", "Potency": "inactive"}, {"smiles": "CC(=O)/C(C)=C/C1C(C)=CCCC1(C)C", "note": "(stereo unspecified)", "Potency": "inactive"}, {"smiles": "N#Cc1c(F)cccc1F", "Potency": "inactive"}, {"smiles": "CN(C)CCCOc1nn(Cc2ccccc2)c2ccccc12", "Potency": "12.7 µM (active)"}, {"smiles": "COc1ccc(OC)c(OC)c1", "Potency": "inactive"}, {"smiles": "NC(N)=NN=C(/C=C/c1ccc([N+](=O)[O-])o1)/C=C/c1ccc([N+](=O)[O-])o1", "Potency": "1.5 µM (active)"}, {"smiles": "Cl/C(=C\\n1cncn1)c1ccc(Cl)cc1Cl", "Potency": "inactive"}, {"smiles": "CN1CCC[C@@H]1c1cccnc1", "Potency": "inactive"}, {"smiles": "Cc1c(Cn2ccnc2)c2ccccc2n1CCC(=O)O", "Potency": "inactive"}, {"smiles": "Cc1ccc(C(=O)C(C)CN2CCCCC2)cc1", "note": "(stereo unspecified)", "Potency": "23.7 µM (active) and 26.6 µM (active)"}, {"smiles": "C=Cc1c(C)c2cc3[nH]c(cc4nc(cc5nc(cc1[nH]2)C(C)=C5CCC(=O)O)C(CCC(=O)O)=C4C)c(C)c3C=C", "Potency": "inactive"}, {"smiles": "CCCCCCCCC(CO)CCCCCC", "note": "(stereo unspecified)", "Potency": "inactive"}, {"smiles": "Oc1ccc(Cc2ccccc2)cc1", "Potency": "inactive"}, {"smiles": "CC(=O)CC(=O)c1ccccc1", "Potency": "inactive"}]}]}
